In PubChem BioAssay (NCI):
About 83,000 compounds went through this panel and 20% of them were active in at least one assay; those are over-represented in the sample as a whole.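 Single-dose data. Exposure time 48 hours. Values below 10 considered active.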 Calls of active or inactive are those of the source.

tested on: COLO 205 colon; experiment: NCI-60 one-dose screen, 48 h (100 = growth as untreated, 0 = no growth, -100 = all killed); conditions: 10 µM unless noted
Method: Cells are grown in 96 well plates and exposed to the test compound for 48 hours. Compounds are tested at a single concentration, which is 10^-5 M for most compounds. The reported endpoint is percent growth (GI% or GIPRCNT), where numbers from 0 - 100% represent growth inhibition, and numbers from -100% - 0 represent cell death. For example, a value of 40 represents 60% growth inhibition. A value of 0 means no net growth occurred over the course of the experiment. A value of -40 indicates 40% of cells at the beginning of the experiment died by the end of the experiment. A value of -100 means all cells are dead at the end of the experiment.
NCI-60 Human Tumor Cell Lines Screen was performed using the standard one-dose NCI protocol, which is described in more detail at https://dtp.cancer.gov/discovery_development/nci-60/default.htm.
Compounds with GIPRCNT values below 10 were considered active. Activity score was based on GIPRCNT using the following formula: […]
Score is 0 for GIPRCNT values of 100 or above, 50 for GIPRCNT values of 0, and 100 for GIPRCNT values of -100.

SMILES | growth
CCN1C(=O)N(CC)C2Nn3c(s/c(=C4\C(=O)N(C5CCCC5)c5ccccc54)c3=O)=NC21 (stereo not given) | 26.2% (inactive)
O=C(c1c[nH]c2ccccc12)C(Sc1nc2ccccc2c(=O)[nH]1)c1ccccc1 (stereo not given) | 96.9% (inactive)
O=C(Nc1ccccc1)OCC1OCOC(COC(=O)Nc2ccccc2)C1OC(=O)Nc1ccccc1 (stereo not given) | 91.6% (inactive)
Cc1c(C2=NNC(c3ccc4c(c3)OCO4)C2)[n+]([O-])c2ccccc2[n+]1[O-] (stereo not given) | 101% (inactive)
O=C(CNc1ccc(Cl)cc1)Nc1ccc(-c2nc3ccccc3s2)cc1 | 47% (inactive)
Cn1cc(C=O)c2ccccc21 | 104% (inactive)
Cc1oc2nc[nH]c(=O)c2c1C(=O)/C=C/c1ccc(Cl)cc1 | 70.8% (inactive)
CC(C)[C@H](CO)Nc1nc(Nc2ccc(C(=O)NCCNS(=O)(=O)c3cccc4c(N(C)C)cccc34)c(Cl)c2)c2ncn(C(C)C)c2n1 | -69.3% (active)
O=S(=O)(NCCCNc1cc(-c2cn(-c3ccccc3)nc2-c2cccc(O)c2)ccn1)c1cccc2ccccc12 | -65.5% (active)
COc1ccc(NC(=O)c2cc3ccccc3nc2Nc2cc(OC)c(OC)c(OC)c2)cc1 | 76.7% (inactive)
COC1=CC(c2ccc[nH]2)=N/C1=C\c1[nH]c(C)c(CCCn2cc(CCCCCCCCC[C@@H]3Cc4cc(O)ccc4C4CC[C@]5(C)[C@@H](O)CC[C@H]5C43)nn2)c1C (stereo not given in full) | 35.8% (inactive)
Cc1ccc(C(=O)c2sc3nc4c(cc3c2N)CCCC4)c(C)c1 | 3.68% (active)
CCCCCCCCCCC/C=C\C[C@H](O)C/C=C1/C(=O)C=C[C@@H]1C/C=C\CCCC(=O)OC | -45.9% (active)
COc1cccc(-c2nc3sccn3c2-c2ccnc(NCCCNS(=O)(=O)c3ccc(F)cc3)n2)c1 | 17.1% (inactive)
O=S(=O)(NCCCNc1nccc(-c2c(-c3ccccc3)nc3sccn23)n1)c1ccc(F)cc1 | 17.9% (inactive)
CCn1cc(C(=O)O)c(=O)c2cc(F)c(N3CCN(S(=O)(=O)c4ccc(Cl)cc4Cl)CC3)cc21 | -59.8% (active)
CCc1cccc(C)c1NC(=O)c1sc2nc3c(cc2c1N)C(=O)CCC3 | -7.24% (active)
CC(C)C(C(=O)CCN(C)C)c1ccc(Cl)cc1 (stereo not given) | 106% (inactive)
Cc1ccccc1C(=O)c1ccccc1C(=O)O | 115% (inactive)
CC(=O)OCC1OC(OCC2OC(OC(C)=O)C(OC(C)=O)C(OC(C)=O)C2OC(C)=O)C(OC(C)=O)C(OC(C)=O)C1OC(C)=O (stereo not given) | 107% (inactive)

SMILES | growth
C#CCN1C(=O)/C(=c2\sc3n(c2=O)C2C(NN=3)N(CC)C(=O)N2CC)c2ccccc21 (stereo not given) | -12.2% (active)
CN(C)C/C=C/C(=O)Nc1cc2c(Nc3ccc(F)c(Cl)c3F)ncnc2cc1OCCOC(F)F | 20.1% (inactive)
O=C(O)c1cn(C2CC2)c2cc(N3CCN(S(=O)(=O)c4ccc(Cl)c(Cl)c4)CC3)c(F)cc2c1=O | -68.4% (active)
COc1ccc(C2NC3=C(CCCC3)C(C#N)(C#N)C2(C#N)C#N)cc1 (stereo not given) | 11.8% (inactive)
Cc1nc(Nc2cccnc2)sc1C(=O)/C=C/c1ccc(F)cc1 | 56.4% (inactive)
C=C1C(=O)O[C@H]2[C@H]1CC/C(Cn1cc(-c3ccsc3)nn1)=C\CC[C@@]1(C)O[C@@H]21 | -61% (active)
O=C(Nc1cccc(C(F)(F)F)c1)Nc1ccc(OCc2nnc(-c3ccccc3)o2)c(F)c1 | 32.6% (inactive)
COC12CC(=O)C(C(C)=O)=C(O)C1(C)c1c(O)c(C)c(O)c(C(C)=O)c1O2 (stereo not given) | 99.8% (inactive)
O=C(C[N+](=O)[O-])c1ccc(Cl)cc1 | 116% (inactive)
COc1cc(/C=C/C(=O)c2ccc(NC(=O)CN3CCN(c4cc5c(cc4F)c(=O)c(C(=O)O)cn5C4CC4)CC3)cc2)cc(OC)c1OC | -12.8% (active)
O=C(O)c1ccc(-n2c(=O)c3ccccc3c3ccccc3c2=O)cc1 | 105% (inactive)
Cc1nc2sccn2c1-c1csc(Nc2ccccc2Cl)n1 | 41.6% (inactive)
O=C(CCl)NCCNc1nccc(Nc2ccc(S(=O)(=O)Nc3ccccn3)cc2)n1 | 61.1% (inactive)
CCN(C(=O)c1cc2ccccc2[nH]1)[C@H]1CCC[C@@H](NCc2ccc(OC)cc2)C1 | 87.6% (inactive)
CSc1nc(-c2cc3ccccc3o2)cc(-c2ccc(Cl)cc2)c1C#N | 42.7% (inactive)
CCn1cc(C(=O)O)c(=O)c2cc(F)c(N3CCN(S(=O)(=O)c4ccc(OC)c(OC)c4)CC3)cc21 | 99.3% (inactive)
CCn1cc(C2NC(=O)c3cc(F)ccc3N2)c2cccc(Cl)c21 (stereo not given) | -11.5% (active)
NC(=O)NC(=O)/C=C/C(=O)OCCCl | 97.7% (inactive)
COC1=CC(c2ccc[nH]2)=N/C1=C\c1[nH]c(C)c(C(=O)CCCCC(=O)NCc2ccccc2)c1C | 55.2% (inactive)
COc1ccc(/C=C/C(=O)OCC(=O)NNC(=O)c2ccccc2)cc1OC | 118% (inactive)
